Assay results: PubChem BioAssay AID1159580 (chemical genetic matrix, 2015)
Out of some 5,500 compounds screened, about 2,000 (36%) were called active. Another 18% or so got no clear call; they are omitted. Cut-off read from the data, not from the text of the source: active = normalized growth mostly below about 0.91 (no sharp cut-off); inconclusive = no clear call, values can overlap the other calls; inactive = mostly above about 0.92. The list shows a part of the results.

Assay: chemical genetic growth profiling, strain panel (AID 1159580);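 note: tested at 20 µM; growth read once vehicle control cultures reached saturation at 30 °C; 1 = growth at the plate median or of vehicle wells; lower values mean less growth of the strain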
Conditions: growth OD

Measured: normalized growth

C[C@@H]1CC2C3C[C@H](F)C4=CC(=O)C=C[C@]4(C)[C@@]3(F)[C@@H](O)C[C@]2(C)[C@@]1(O)C(=O)COC(=O)C(C)(C)C (some centres not stated)
inactive: S. cerevisiae deletion strains, locus YJR075W, strain HOC1, hits give low values 0.997 | S. cerevisiae deletion strains, locus YKL009W, strain mrt4, hits give low values 0.982 | S. cerevisiae deletion strains, locus YKL068W, hits give low values 1.01 | S. cerevisiae deletion strains, locus YKL085W, strain MDH1 (second series), hits give low values 1 | S. cerevisiae deletion strains, locus YKL085W, strain MDH1, hits give low values 1 | S. cerevisiae deletion strains, locus YKL160W, strain elf1, hits give low values 0.978 | S. cerevisiae deletion strains, locus YKL190W, strain CNB1, hits give low values 0.997 | S. cerevisiae deletion strains, locus YKR001C, strain vps1, hits give low values 0.988 | S. cerevisiae deletion strains, locus YKR026C, strain gcn3, hits give low values 0.997 | S. cerevisiae deletion strains, locus YKR091W, strain srl3, hits give low values 0.996 | S. cerevisiae deletion strains, locus YLL001W, strain dnm1, hits give low values 0.987 | S. cerevisiae deletion strains, locus YLL026W, hits give low values 0.984 | S. cerevisiae deletion strains, locus YLL041C, strain sdh2, hits give low values 1.01 | S. cerevisiae deletion strains, locus YLR027C, strain aat2, hits give low values 0.987 | S. cerevisiae deletion strains, locus YLR039C, strain RIC1, hits give low values 1.02 | S. cerevisiae deletion strains, locus YLR058C, strain SHM2, hits give low values 1.01 | S. cerevisiae deletion strains, locus YLR102C, strain apc9, hits give low values 1.01 | S. cerevisiae deletion strains, locus YLR113W, strain HOG1, hits give low values 0.969 | S. cerevisiae deletion strains, locus YLR221C, strain rsa3, hits give low values 0.99 | S. cerevisiae deletion strains, locus YLR258W, strain gsy2, hits give low values 0.995 | S. cerevisiae deletion strains, locus YLR262C, strain YPT6 (second series), hits give low values 0.98 | S. cerevisiae deletion strains, locus YLR262C, strain YPT6, hits give low values 0.977 | S. cerevisiae deletion strains, locus YLR268W, strain sec22, hits give low values 0.984 | S. cerevisiae deletion strains, locus YLR320W, strain mms22, hits give low values 0.975 | S. cerevisiae deletion strains, locus YLR330W, strain CHS5, hits give low values 1.01 | S. cerevisiae deletion strains, locus YLR342W, strain FKS1 (second series), hits give low values 1.03 | S. cerevisiae deletion strains, locus YLR342W, strain FKS1, hits give low values 0.978 | S. cerevisiae deletion strains, locus YLR357W, strain rsc2, hits give low values 0.979 | S. cerevisiae deletion strains, locus YLR370C, strain arc18, hits give low values 0.987 | S. cerevisiae deletion strains, locus YLR371W, strain rom2, hits give low values 1.01 | S. cerevisiae deletion strains, locus YLR384C, strain iki3, hits give low values 0.987 | S. cerevisiae deletion strains, locus YLR418C, strain cdc73, hits give low values 1.03 | S. cerevisiae deletion strains, locus YML016C, strain PPZ1, hits give low values 1 | S. cerevisiae deletion strains, locus YML032C, strain rad52, hits give low values 1 | S. cerevisiae deletion strains, locus YML120C, strain ndi1, hits give low values 0.999 | S. cerevisiae deletion strains, locus YML124C, strain tub3, hits give low values 1 | S. cerevisiae deletion strains, locus YMR058W, strain fet3, hits give low values 1.01 | S. cerevisiae deletion strains, locus YMR078C, strain ctf18, hits give low values 1.01 | S. cerevisiae deletion strains, locus YMR125W, strain sto1, hits give low values 1.01 | S. cerevisiae deletion strains, locus YMR129W, hits give low values 0.988 | S. cerevisiae deletion strains, locus YMR205C, strain PFK2, hits give low values 0.977 | S. cerevisiae deletion strains, locus YMR223W, strain ubp8, hits give low values 1.04 | S. cerevisiae deletion strains, locus YMR231W, strain pep5, hits give low values 0.998 | S. cerevisiae deletion strains, locus YMR263W, strain SAP30, hits give low values 1.01 | S. cerevisiae deletion strains, locus YMR307W, strain GAS1, hits give low values 0.95 | S. cerevisiae deletion strains, locus YNL067W, strain RPL9B, hits give low values 0.998 | S. cerevisiae deletion strains, locus YNL071W, strain lat1, hits give low values 1 | S. cerevisiae deletion strains, locus YNL183C, strain NPR1, hits give low values 0.962 | S. cerevisiae deletion strains, locus YNL209W, strain ssb2, hits give low values 0.996 | S. cerevisiae deletion strains, locus YNL233W, strain BNI4, hits give low values 1.01 | S. cerevisiae deletion strains, locus YNL248C, strain rpa49, hits give low values 1.01 | S. cerevisiae deletion strains, locus YNL250W, strain rad50, hits give low values 1.02 | S. cerevisiae deletion strains, locus YNL271C, strain bni1, hits give low values 1.01 | S. cerevisiae deletion strains, locus YNL298W, strain CLA4, hits give low values 0.998 | S. cerevisiae deletion strains, locus YNL307C, strain MCK1, hits give low values 1.02 | S. cerevisiae deletion strains, locus YNL322C, strain KRE1 (second series), hits give low values 1 | S. cerevisiae deletion strains, locus YNR049C, strain mso1, hits give low values 0.998 | S. cerevisiae deletion strains, locus YNR052C, strain pop2, hits give low values 0.998 | S. cerevisiae deletion strains, locus YOL012C, strain htz1 1.17 | S. cerevisiae deletion strains, locus YOL147C, strain pex11, hits give low values 1.01 | S. cerevisiae deletion strains, locus YOR001W, strain rrp6, hits give low values 0.98 | S. cerevisiae deletion strains, locus YOR061W, strain CKA2, hits give low values 1 | S. cerevisiae deletion strains, locus YOR069W, strain VPS5, hits give low values 1.01 | S. cerevisiae deletion strains, locus YOR070C, strain gyp1, hits give low values 0.999 | S. cerevisiae deletion strains, locus YOR080W, strain dia2, hits give low values 0.979 | S. cerevisiae deletion strains, locus YOR083W, strain WHI5, hits give low values 0.982 | S. cerevisiae deletion strains, locus YOR106W, strain vam3, hits give low values 0.987 | S. cerevisiae deletion strains, locus YOR136W, strain idh2, hits give low values 1.01 | S. cerevisiae deletion strains, locus YOR144C, strain elg1, hits give low values 1 | S. cerevisiae deletion strains, locus YOR184W, strain ser1, hits give low values 1.04 | S. cerevisiae deletion strains, locus YOR231W, strain MKK1, hits give low values 0.976 | S. cerevisiae deletion strains, locus YOR265W, strain rbl2, hits give low values 0.99 | S. cerevisiae deletion strains, locus YOR270C, strain vph1, hits give low values 1.01 | S. cerevisiae deletion strains, locus YOR290C, strain snf2, hits give low values 0.997 | S. cerevisiae deletion strains, locus YOR316C, strain cot1, hits give low values 1.01 | S. cerevisiae deletion strains, locus YPL051W, strain arl3, hits give low values 0.978 | S. cerevisiae deletion strains, locus YPL055C, strain LGE1, hits give low values 0.999 | S. cerevisiae deletion strains, locus YPL078C, strain atp4, hits give low values 0.974 | S. cerevisiae deletion strains, locus YPL106C, strain sse1, hits give low values 0.946 | S. cerevisiae deletion strains, locus YPL240C, strain hsp82, hits give low values 1 | S. cerevisiae deletion strains, locus YPL256C, strain CLN2, hits give low values 0.992 | S. cerevisiae deletion strains, locus YPR119W, strain clb2, hits give low values 1.01 | S. cerevisiae deletion strains, locus YPR141C, strain kar3, hits give low values 1 | S. cerevisiae deletion strains, locus YPR163C, strain tif3, hits give low values 1 | S. cerevisiae deletion strains, locus YPR167C, strain met16, hits give low values 1.01 | S. cerevisiae deletion strains, strain wtn01, hits give low values 1 | S. cerevisiae strains, strain wild type, hits give low values 0.995
